# Compounds without any hit were thinned out: in the full panel of roughly 83,000, 20% have a hit.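 Step 1: grow cells in 96-well plates. Step 2: add test compound at a single concentration. Step 3: incubate 48 h. Step 4: record percent growth.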 The source made the active and inactive calls. How the source made its calls: active means growth percent below 10; inactive means the rest.
# Tested on: MCF7 breast
# Experiment: NCI-60 one-dose screen, 48 h (100 = growth as untreated, 0 = no growth, -100 = all killed)
# Conditions: 10 µM unless noted
row,SMILES,growth
1,Fc1ccc(C2=NN(c3ccccc3)C(c3sc(N(CCCl)CCCl)nc3Cl)C2)cc1 (stereo not given),72.2% (inactive)
2,CC[C@H](C)[C@H](NC(=O)Nc1ccccc1)C(=O)N(C)[C@H](C[C@@H](OC(C)=O)c1nc(C(=O)N[C@@H](Cc2ccccc2)C[C@H](C)C(=O)OC)cs1)C(C)C,12.4% (inactive)
3,c1ccc(CCN2CCCCC2Cc2ccccc2)cc1 (stereo not given),96.1% (inactive)
4,CC(=O)O[C@H]1CCC2(C)C(=CCC3C2CCC2(C)/C(=N/OC(=O)c4ccc(N(CCCl)CCCl)cc4)CCC32)C1 (stereo not given in full),39% (inactive)
5,O=C(N/N=C/c1ccc(N(CCCl)CCCl)cc1)c1cc(=O)[nH]c(=O)[nH]1,74.5% (inactive)
6,O=[As]c1ccc(C(=O)c2ccc(Oc3ccccc3)cc2)cc1 (stereo not given),-48.6% (active)
7,O=[N+]([O-])c1cc([N+](=O)[O-])c(Cl)c(Cl)c1Cl,2.17% (active)
8,Cc1cc(NC(=O)NCCOc2ccc(N3C(N)=NC(N)=NC3(C)C)cc2Cl)ccc1S(=O)(=O)F,4.3% (active)
9,COc1ccc2c(c1)NC1=C(C(=O)OC1)C2c1cc(OC)c(OC)c(OC)c1 (stereo not given),9.07% (active)
10,C=CCc1ccc(OC(=O)Cc2ccccc2)c(OC)c1,96% (inactive)
11,CC(C)(O)/C=C/C(=O)[C@](C)(O)[C@H]1[C@H](O)C[C@@]2(C)[C@@H]3CC=C4[C@@H](C=C(O)C(=O)C4(C)C)[C@]3(C)C(=O)C[C@]12C,2.31% (active)
12,C[C@]12CCc3sc(-c4ccc(Cl)cc4)nc3C1=CC[C@@H]1[C@@H]2CC[C@]2(C)C(=O)CC[C@@H]12,24.4% (inactive)
13,C=CCC1(CC)C(=O)NC(=S)NC1=O,103% (inactive)
14,NC(Cc1ccc2c(c1)OCO2)c1ccc2c(c1)OCO2 (stereo not given),89.2% (inactive)
15,O=C(CF)N(O)c1ccc(/C=C/c2ccccc2)cc1,16.5% (inactive)
16,COc1ccc(/C=C(/C(=O)N2CCCC2)c2cc(OC)c(OC)c(OC)c2)cc1N,14.2% (inactive)
17,Nc1nc(N)c(-c2ccc(Cl)c(Cl)c2)c(/C=C/c2ccc(S(=O)(=O)F)cc2)n1,73.5% (inactive)
18,Nc1c(Br)cc([N+](=O)[O-])cc1[N+](=O)[O-],103% (inactive)
19,Oc1ccc(O)c2c1C1(Cl)C(Cl)=C(Cl)C2(Cl)C1(Cl)Cl,38.9% (inactive)
20,CN(C)P1(N(C)C)=NP(N(C)C)(N(C)C)=NP(N(C)C)(N(C)C)=N1,95.4% (inactive)

row,SMILES,growth
1,CCCCNCCc1ccccn1,92.1% (inactive)
2,CNC(=O)Oc1cccc(OC)c1,101% (inactive)
3,C=C=[CH][Sn]([c]1ccccc1)([c]1ccccc1)[c]1ccccc1,-52.5% (active)
4,NC(=O)SCC(=O)Nc1ccc([As](=O)(O)O)cc1,75.3% (inactive)
5,C[C@]12CC[C@H]3[C@@H](C[C@@H]4N=C(c5ccc(O)cc5)S[C@@]45C[C@H](O)CC[C@]35C)[C@@H]1CC[C@@H]2O,42.6% (inactive)
6,CC1(C)N=C(N)N=C(N)N1c1ccc(CCCCc2ccc(S(=O)(=O)F)cc2)cc1,2.82% (active)
7,Nc1c(Br)cc2c3c(cccc13)-c1ccccc1-2,38.7% (inactive)
8,COc1cc2c(cc1OC)CN(C)C(C)C2 (stereo not given),95.5% (inactive)
9,CC(C)C1c2ccc(O)cc2Oc2nc(N)c(C#N)c(N)c21 (stereo not given),124% (inactive)
10,c1ccc2nc(OCCN3CC3)ccc2c1,71.4% (inactive)
11,CC1(C)N=C(N)N=C(N)N1c1ccc(CNC(=O)Nc2ccc(S(=O)(=O)F)c(Cl)c2)c(Cl)c1,1.42% (active)
12,c1ccc(-c2ccc3ccccc3[o+]2)cc1,67% (inactive)
13,CSc1ccccc1NP1(=O)OCC(C)([N+](=O)[O-])CO1 (stereo not given),98.1% (inactive)
14,CC1COC(=O)C1 (stereo not given),93.8% (inactive)
15,C[CH2][Pb]([CH2]C)([CH2]C)[O]C(=O)COc1ccccc1,0.688% (active)
16,COc1ccc(/C=C\c2cc(OC)c(OC)c(OC)c2)cc1N/C=C\C(=O)c1c[nH]c2ccccc12,14.7% (inactive)
17,CCCC(C)(C)c1ccc2c(c1)OC(C)(C)[C@@H]1CC=C(C)C[C@@H]21,93.9% (inactive)
18,OC1(c2ccc(Cl)cc2Cl)c2ccccc2C2=NCCN21 (stereo not given),96.4% (inactive)
19,CC1(CF)NC(=O)NC1=O (stereo not given),92.7% (inactive)
20,O=C(Nc1ccc(S(=O)(=O)F)cc1)Oc1ccccc1,91.6% (inactive)

# Tested on: HCT-116 colon
# Experiment: as above
# Conditions: 10 µM unless noted
row,SMILES,growth
1,Fc1ccc(C2=NN(c3ccccc3)C(c3sc(N(CCCl)CCCl)nc3Cl)C2)cc1 (stereo not given),68.2% (inactive)
2,CC[C@H](C)[C@H](NC(=O)Nc1ccccc1)C(=O)N(C)[C@H](C[C@@H](OC(C)=O)c1nc(C(=O)N[C@@H](Cc2ccccc2)C[C@H](C)C(=O)OC)cs1)C(C)C,6.85% (active)
3,CC(=O)O[C@H]1CCC2(C)C(=CCC3C2CCC2(C)/C(=N/OC(=O)c4ccc(N(CCCl)CCCl)cc4)CCC32)C1 (stereo not given in full),9.02% (active)
4,O=C(N/N=C/c1ccc(N(CCCl)CCCl)cc1)c1cc(=O)[nH]c(=O)[nH]1,90.7% (inactive)
5,O=[As]c1ccc(C(=O)c2ccc(Oc3ccccc3)cc2)cc1 (stereo not given),-99.2% (active)
6,O=[N+]([O-])c1cc([N+](=O)[O-])c(Cl)c(Cl)c1Cl,-53.9% (active)
7,Cc1cc(NC(=O)NCCOc2ccc(N3C(N)=NC(N)=NC3(C)C)cc2Cl)ccc1S(=O)(=O)F,13.9% (inactive)
8,COc1ccc2c(c1)NC1=C(C(=O)OC1)C2c1cc(OC)c(OC)c(OC)c1 (stereo not given),5.07% (active)
9,C=CCc1ccc(OC(=O)Cc2ccccc2)c(OC)c1,105% (inactive)
10,CC(C)(O)/C=C/C(=O)[C@](C)(O)[C@H]1[C@H](O)C[C@@]2(C)[C@@H]3CC=C4[C@@H](C=C(O)C(=O)C4(C)C)[C@]3(C)C(=O)C[C@]12C,-53.5% (active)
11,C[C@]12CCc3sc(-c4ccc(Cl)cc4)nc3C1=CC[C@@H]1[C@@H]2CC[C@]2(C)C(=O)CC[C@@H]12,52.3% (inactive)
12,C=CCC1(CC)C(=O)NC(=S)NC1=O,108% (inactive)
13,NC(Cc1ccc2c(c1)OCO2)c1ccc2c(c1)OCO2 (stereo not given),95.5% (inactive)
14,O=C(CF)N(O)c1ccc(/C=C/c2ccccc2)cc1,11.5% (inactive)
15,Nc1nc(N)c(-c2ccc(Cl)c(Cl)c2)c(/C=C/c2ccc(S(=O)(=O)F)cc2)n1,77.7% (inactive)
16,CCCCNCCc1ccccn1,102% (inactive)
17,CNC(=O)Oc1cccc(OC)c1,103% (inactive)
18,C=C=[CH][Sn]([c]1ccccc1)([c]1ccccc1)[c]1ccccc1,-97.4% (active)

row,SMILES,growth
1,NC(=O)SCC(=O)Nc1ccc([As](=O)(O)O)cc1,85.6% (inactive)
2,C[C@]12CC[C@H]3[C@@H](C[C@@H]4N=C(c5ccc(O)cc5)S[C@@]45C[C@H](O)CC[C@]35C)[C@@H]1CC[C@@H]2O,43.8% (inactive)
3,CC1(C)N=C(N)N=C(N)N1c1ccc(CCCCc2ccc(S(=O)(=O)F)cc2)cc1,12.6% (inactive)
4,Nc1c(Br)cc2c3c(cccc13)-c1ccccc1-2,81.4% (inactive)
5,COc1cc2c(cc1OC)CN(C)C(C)C2 (stereo not given),105% (inactive)
6,CC(C)C1c2ccc(O)cc2Oc2nc(N)c(C#N)c(N)c21 (stereo not given),103% (inactive)
7,c1ccc2nc(OCCN3CC3)ccc2c1,25% (inactive)
8,CC1(C)N=C(N)N=C(N)N1c1ccc(CNC(=O)Nc2ccc(S(=O)(=O)F)c(Cl)c2)c(Cl)c1,10.1% (inactive)
9,c1ccc(-c2ccc3ccccc3[o+]2)cc1,95.7% (inactive)
10,CSc1ccccc1NP1(=O)OCC(C)([N+](=O)[O-])CO1 (stereo not given),98% (inactive)
11,CC1COC(=O)C1 (stereo not given),102% (inactive)
12,C[CH2][Pb]([CH2]C)([CH2]C)[O]C(=O)COc1ccccc1,4.13% (active)
13,COc1ccc(/C=C\c2cc(OC)c(OC)c(OC)c2)cc1N/C=C\C(=O)c1c[nH]c2ccccc12,2.62% (active)
14,CCCC(C)(C)c1ccc2c(c1)OC(C)(C)[C@@H]1CC=C(C)C[C@@H]21,87.6% (inactive)
15,OC1(c2ccc(Cl)cc2Cl)c2ccccc2C2=NCCN21 (stereo not given),78.8% (inactive)
16,CC1(CF)NC(=O)NC1=O (stereo not given),103% (inactive)
17,O=C(Nc1ccc(S(=O)(=O)F)cc1)Oc1ccccc1,116% (inactive)
